Measurements reported in PubChem BioAssay (NCI).
The panel holds about 83,000 compounds, 20% with a hit somewhere; the sample as a whole holds those more often.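 How to read the values: 0–100, growth inhibition (40 = 60% inhibited); 0, no net growth; -100 to 0, cell death (-40 = 40% of starting cells died; -100 = all dead).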 Active and inactive are the calls of the source. How the source made its calls: active means growth percent below 10; inactive means the rest.

System: MDA-MB-468 breast
Assay: NCI-60 one-dose screen, 48 h (100 = growth as untreated, 0 = no growth, -100 = all killed)
Settings: 10 µM unless noted

Row | Compound | growth
1 | Cn1c(=O)cc2c3c(c(NCCCO)ccc31)C(=O)c1ccccc1-2 | 39.8% (inactive)
2 | Cc1nn(-c2ccc([N+](=O)[O-])cc2)c2ncnc(N/N=C/c3ccccc3O)c12 | -16.6% (active)
3 | C[C@H](c1nc2ccc(C#N)cc2[nH]1)[C@H]1CC[C@H]2[C@@H]3CCC4=CC(=O)CC[C@]4(C)[C@H]3CC[C@]12C | 15.6% (inactive)
4 | Cc1cc(Cl)c2ccc(N(C)C)cc2n1 | 94.3% (inactive)
5 | COc1ccc(/C=C/C(=O)Nc2ccc(-c3nc4ccc(OC)cc4s3)cc2)cc1 | 67.2% (inactive)
6 | O=S(=O)(/N=C1C=C/C(=N\S(=O)(=O)c2ccccc2)c2ccccc2\1)c1ccccc1 | 79.3% (inactive)
7 | CC(=O)c1ccc(Nc2nccc(-c3ccc(Cl)cc3)n2)cc1 | 76.7% (inactive)
8 | CC1=C[C@H]2c3c(c(O)c(O)c4oc(-c5ccccc5)cc(=O)c34)[C@H](c3cc(O)c(O)c4oc(-c5ccccc5)cc(=O)c34)[C@H]2C(C)(C)C1 | 14.2% (inactive)
9 | COc1ccc(C2=C(Br)C(=O)c3nc(C)ccc3C2=O)cc1 | 87.1% (inactive)
10 | CCOc1ccc(-n2nc(C(=O)Nc3cc(OC)c(OC)c(OC)c3)nc2-c2cc(OC)c(OC)c(OC)c2)cc1 | 82% (inactive)
11 | Nc1ccc2c(c1)Cc1cc(Cl)c(Cl)cc1-2 | 34.4% (inactive)
12 | CNC(=O)c1cccc2cc(Oc3ccnc4cc(OCC5(N)CC5)c(OC)cc34)ccc12 | 74.6% (inactive)
13 | CCCCn1c(-c2ccc(C(=O)O/N=C(\N)c3ccc4ccccc4c3)cc2)nc(-c2ccccc2)c1-c1ccccc1 | 79.9% (inactive)
14 | CCOC(=O)C1CCNC(=O)C1=O (stereo not given) | 99.5% (inactive)
15 | CNS(=O)(=O)Oc1ccc(-c2sc3cc(OS(=O)(=O)NC)ccc3c2C(=O)c2ccc(OCCN3CCCCC3)cc2)cc1 | 63.1% (inactive)
16 | O=C(N/N=C/c1ccncc1)c1ccccc1Nc1cccc(C(F)(F)F)c1 | 48.7% (inactive)
17 | O=C1c2ccccc2C2N1CCC1CCc3ccccc3N12 (stereo not given) | 95.1% (inactive)
18 | Cc1cc2c(C(C)C)c(O)c(O)c(C=NCCCCC(=O)O)c2c(O)c1-c1c(C)cc2c(C(C)C)c(O)c(O)c(C=NCCCCC(=O)O)c2c1O | 35.4% (inactive)
19 | CC(C)(C)OC(=O)CN1CCc2c(sc3ncnc(N/N=C/c4cccc5ccccc45)c23)C1 | 34.3% (inactive)
20 | COc1c(C(NC(=O)c2ccccc2)c2sccc2C)cc(Cl)c2cccnc12 (stereo not given) | 102% (inactive)

Row | Compound | growth
21 | Clc1ccc(N2N=C(c3cccc(Nc4ccncc4)c3)CC2c2ccc3c(c2)OCO3)cc1 (stereo not given) | 62.1% (inactive)
22 | C=C(C)[C@@H]1C[C@@H]2Cc3cc(Cl)ccc3N1O2 | 96% (inactive)
23 | COc1cc(/C=C/C(=O)c2ccc(NC(=O)CSc3nnc(-c4ccc(-c5nc6ccc(Cl)cc6[nH]5)cc4)o3)cc2)cc(OC)c1OC | 103% (inactive)
24 | C/C(=N\Nc1cccc(Cl)n1)c1ccccn1 | -31.3% (active)
25 | COc1ccc(OC)c(CCn2cncc2-c2c[nH]c3ccccc23)c1 | 41% (inactive)
26 | CCOc1ccccc1NC(=O)CCC(=O)OC | 99.7% (inactive)
27 | O=C(Nc1cccc(Cn2c(=O)[nH]c3ccc(Oc4ncccn4)cc3c2=O)c1)c1ccc(Cl)cc1 | 16.8% (inactive)
28 | O=C(/C=C/c1cn(-c2ccccc2)nc1-c1ccccc1)OCc1cn(-c2cccc([N+](=O)[O-])c2)nn1 | 107% (inactive)
29 | CCN(CC)CCCNc1cc(OC)c(OC)c2cccnc12 | 90.5% (inactive)
30 | CC(=O)O[C@H]1[C@H](CC#CC#CC[C@@H]2C[C@]3(C)[C@H]4CC=C5[C@H]6[C@@H](C)[C@H](C)CC[C@]6(C(=O)NCCN(CCN)CCN)CC[C@@]5(C)[C@]4(C)CC[C@H]3C(C)(C)[C@H]2OC(C)=O)C[C@]2(C)[C@H]3CC=C4[C@H]5[C@@H](C)[C@H](C)CC[C@]5(C(=O)NCCN(CCN)CCN)CC[C@@]4(C)[C@]3(C)CC[C@H]2C1(C)C | 1.36% (active)
31 | CCCC(=O)NC(c1ccc2c(c1)OC(F)(F)O2)c1cc(C)c2cccnc2c1O (stereo not given) | -14.7% (active)
32 | COC(=O)C(CC=O)C(=O)C(=O)Nc1cccc(C(F)(F)F)c1 (stereo not given) | 104% (inactive)
33 | COc1ccc(/C=C/C(=O)/C=C/c2cc3ccccc3[nH]c2=O)cc1 | 43.9% (inactive)
34 | Nc1n[nH]c2cccc(C#Cc3cccc(C(=O)Nc4ccc(Cl)c(C(F)(F)F)c4)c3)c12 | 74.4% (inactive)
35 | NS(=O)(=O)c1ccc(Nc2nc(SCC(=O)c3ccc(Cl)cc3)nc3ccccc23)cc1 | 82.4% (inactive)
36 | c1ccc2c(N3CCCCC3)ncnc2c1 | 75.9% (inactive)
37 | N=C(N)c1ccc(-c2ccc(-c3ccc(Cl)cc3)s2)s1 | -71.2% (active)
38 | CCCCC(C#N)C(N)=O (stereo not given) | 119% (inactive)
39 | CCOc1cc2c(Cl)ncnc2c(OCC)c1OCC | -51.3% (active)
40 | O=C1Nc2ccccc2/C1=C\c1nc(C2CCN(S(=O)(=O)c3ccc(F)cc3)CC2)n2ccccc12 | 70.6% (inactive)
